Several values for one entry are separate records, joined by “and”; a condition that tells them apart may be missing. Identical values can stand only once. This is part of a sample that, as a whole, favours compounds with a hit. Of some 83,000 tested, about 20% had one in any assay.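 For each line, cells grew in 96-well plates with the test compound present at a single concentration for 48 hours.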 Activity calls are given as the source filed them. Rule for the calls: active = growth percent below 10; inactive = the rest.
Assays:
Assay in all cases: NCI-60 one-dose screen, 48 h (100 = growth as untreated, 0 = no growth, -100 = all killed)
Conditions in all cases: 10 µM unless noted
[1] = test system: T-47D breast
[2] = test system: BT-549 breast
[3] = test system: MDA-MB-435 melanoma
[4] = test system: SW-620 colon
[5] = test system: MCF7 breast
[6] = test system: HCT-116 colon
[7] = test system: HCC-2998 colon
[8] = test system: KM12 colon

Measured: growth

CC1(C)CC(=O)NC1=O
inactive: [1] 91.5% | [2] 104% | [3] 94.9% | [4] 107% | [5] 93.6% | [6] 96.5% | [7] 102% | [8] 102%

COc1ccc2oc3c(ccc[n+]3C)c(=O)c2c1
inactive: [1] 85.9% | [2] 103% | [3] 105% | [4] 105% | [5] 100% | [6] 101% | [7] 117% | [8] 108%

CCOC(=O)C1=C(C)NC(C)=C(C(=O)OCC)C1
inactive: [1] 90.1% and 116% | [2] 110% and 93.7% | [3] 95.4% and 97.6% | [4] 91.9% and 96.9% | [5] 102% and 115% | [6] 140% and 87.3% | [7] 114% and 87.1% | [8] 96.8% and 113%

O=C(O)c1ccc2c3ccc(C(=O)O)c4c(C(=O)O)ccc(c5ccc(C(=O)O)c1c25)c43
inactive: [1] 97.2% | [2] 64.8% | [3] 101% | [4] 97.5% | [5] 93.3% | [6] 90.1% | [7] 76.9% | [8] 100%

Nc1ccccc1SC1CC(=O)N(c2ccc(I)cc2)C1=O (configuration not stated)
inactive: [1] 82.3% | [2] 91.6% | [3] 91.8% | [4] 93.3% | [5] 86.5% | [6] 95.3% | [7] 103% | [8] 79.1%

CNc1ccc(O)cc1
inactive: [1] 108% and 101% | [2] 107% and 103% | [3] 107% and 101% | [4] 103% and 89.9% | [5] 94.9% and 110% | [6] 108% and 97.3% | [7] 124% and 105% | [8] 112% and 91.3%

CC1OS(=O)OC1C (configuration not stated)
inactive: [1] 93% | [2] 105% and 104% | [3] 99.3% and 101% | [4] 105% and 98.3% | [5] 91.2% and 93.9% | [6] 105% and 102% | [7] 99.3% and 118% | [8] 107% and 97.5%

N#CC1c2ccccc2C=CN1C(=O)c1ccccc1 (configuration not stated)
inactive: [1] 106% and 103% | [2] 115% and 139% | [3] 98.7% and 87.8% | [4] 94.8% and 103% | [5] 93.1% and 114% | [6] 107% and 92% | [7] 109% and 115% | [8] 107% and 91.5%

COC(=O)c1nc(N)nc(C(=O)OC)c1C(=O)c1ccc(F)cc1
inactive: [1] 105% | [2] 120% | [3] 107% | [4] 110% | [5] 97.1% | [6] 110% | [7] 110% | [8] 107%

COc1ccc(S(=O)(=O)c2ccc(F)cc2)cc1
inactive: [1] 99% | [2] 99% | [3] 122% | [4] 103% | [5] 101% | [6] 102% | [7] 111% | [8] 106%

O=C(O)c1cccc(Br)c1
inactive: [1] 92.3% and 83.4% | [2] 104% | [3] 114% and 107% | [4] 112% and 104% | [5] 98.7% and 98.2% | [6] 99.7% and 97.6% | [7] 122% and 103% | [8] 101% and 106%

Cc1cc(-c2ccc(N=Nc3c(C)nn(-c4ccc(S(=O)(=O)O)cc4)c3O)c(C)c2)ccc1N=Nc1ccc(O)c(C(=O)O)c1
inactive: [1] 99.7% | [2] 98.5% | [3] 110% | [4] 98.8% | [5] 94% | [6] 99.8% | [7] 94% | [8] 96.1%

O=COCCCc1ccccc1
inactive: [1] 92.7% | [2] 104% | [3] 110% | [4] 103% | [5] 105% | [6] 96.1% | [7] 121% | [8] 109%

Nc1ccc(O)c(C(=O)O)c1
inactive: [1] 95% and 104% and 106% | [2] 76.3% and 111% and 92.6% | [3] 99.8% and 101% and 108% | [4] 96.7% and 94.1% and 103% | [5] 86.4% and 102% and 107% | [6] 98.7% and 99.9% and 85.5% | [7] 107% and 104% and 99.9% | [8] 101% and 107% and 91.5%

CC1=CC(=O)c2cccc(NC3=NCCO3)c21
inactive: [1] 90.3% | [2] 101% | [3] 98.4% | [4] 95.2% | [5] 98.6% | [6] 97.9% | [7] 104% | [8] 97.7%

NNc1ncnc2cccc(Cl)c12
inactive: [1] 90.6% | [2] 112% | [3] 115% | [4] 104% | [5] 96.6% | [6] 98.1% | [7] 104% | [8] 106%

CCN(CC)CCNC(=O)c1ccc(NCN2C(=O)NC(c3ccccc3)(c3ccccc3)C2=O)cc1
inactive: [1] 117% and 95.2% | [2] 107% and 120% | [3] 94.6% and 103% | [4] 105% and 106% | [5] 98.4% and 94.6% | [6] 104% and 95.1% | [7] 102% and 125% | [8] 106% and 101%

O=C(O)c1c2c(nc3ccccc13)Cc1ccccc1-2
inactive: [1] 97.3% and 98.5% | [2] 103% and 88.1% | [3] 112% and 96.6% | [4] 99.3% and 90.1% | [5] 97.3% and 92% | [6] 95.6% and 104% | [7] 98.3% and 99.9% | [8] 97.8% and 98.9%

O=C1C=CC(=O)N1Cc1ccco1
inactive: [1] 91.7% | [2] 100% | [3] 95.8% | [4] 58.4% | [5] 62% | [6] 52.5% | [7] 101% | [8] 103%

CCCCCc1cc[n+](CC(=O)c2ccccc2)cc1
inactive: [1] 95.4% and 101% | [2] 95.9% | [3] 105% | [4] 96.7% and 104% | [5] 104% and 93.7% | [6] 95.3% and 91.9% | [7] 105% | [8] 102% and 104%

COC(=O)c1ccccc1Cl
inactive: [1] 94% | [2] 98.4% | [3] 103% | [4] 103% | [5] 99.6% | [6] 100% | [7] 105% | [8] 101%

COc1ccc(CCn2cnn3c(=O)c4ccccc4nc3c2=O)cc1OC
inactive: [1] 113% and 103% | [2] 91.4% and 114% | [3] 103% and 119% | [4] 101% and 112% | [5] 106% and 100% | [6] 99.4% and 107% | [7] 104% and 111% | [8] 94.4% and 103%

Nc1ccc2ccc(NS(=O)(=O)N3CCCCC3)cc2c1
active: [3] -14.7% | [6] 9.95% | [7] -3.22%
inactive: [1] 46.8% | [2] 29% | [4] 27.9% | [5] 17.8% | [8] 15%

CCOC(=O)NC(N)=O
inactive: [1] 104% and 107% | [2] 96% and 110% | [3] 101% and 99% | [4] 107% and 111% | [5] 103% and 107% | [6] 99.3% and 99.5% | [7] 103% | [8] 112%

Source: PubChem BioAssay (NCI)
